The campaign covered roughly 47,000 compounds. About 2,000 (4.3%) were called active. The sample holds actives, similar compounds and a random draw of the others, so the mix is not that of the screen. Rule as the data show it: active = inhibition above about 30%; inactive = the rest.
Each compound was assayed against Ubiquitin carboxyl-terminal hydrolase 8 (Homo sapiens) (UniProt P40818) (assay: inhibitors of human USP8 deubiquitinase (AID 1645853)). Settings: purified USP8, Ub-rhodamine cleavage fluorescence, 30 min; at 20 µM; hits give high values.
Chain of Ubiquitin carboxyl-terminal hydrolase 8 (Homo sapiens) (P40818 whole entry, looked up): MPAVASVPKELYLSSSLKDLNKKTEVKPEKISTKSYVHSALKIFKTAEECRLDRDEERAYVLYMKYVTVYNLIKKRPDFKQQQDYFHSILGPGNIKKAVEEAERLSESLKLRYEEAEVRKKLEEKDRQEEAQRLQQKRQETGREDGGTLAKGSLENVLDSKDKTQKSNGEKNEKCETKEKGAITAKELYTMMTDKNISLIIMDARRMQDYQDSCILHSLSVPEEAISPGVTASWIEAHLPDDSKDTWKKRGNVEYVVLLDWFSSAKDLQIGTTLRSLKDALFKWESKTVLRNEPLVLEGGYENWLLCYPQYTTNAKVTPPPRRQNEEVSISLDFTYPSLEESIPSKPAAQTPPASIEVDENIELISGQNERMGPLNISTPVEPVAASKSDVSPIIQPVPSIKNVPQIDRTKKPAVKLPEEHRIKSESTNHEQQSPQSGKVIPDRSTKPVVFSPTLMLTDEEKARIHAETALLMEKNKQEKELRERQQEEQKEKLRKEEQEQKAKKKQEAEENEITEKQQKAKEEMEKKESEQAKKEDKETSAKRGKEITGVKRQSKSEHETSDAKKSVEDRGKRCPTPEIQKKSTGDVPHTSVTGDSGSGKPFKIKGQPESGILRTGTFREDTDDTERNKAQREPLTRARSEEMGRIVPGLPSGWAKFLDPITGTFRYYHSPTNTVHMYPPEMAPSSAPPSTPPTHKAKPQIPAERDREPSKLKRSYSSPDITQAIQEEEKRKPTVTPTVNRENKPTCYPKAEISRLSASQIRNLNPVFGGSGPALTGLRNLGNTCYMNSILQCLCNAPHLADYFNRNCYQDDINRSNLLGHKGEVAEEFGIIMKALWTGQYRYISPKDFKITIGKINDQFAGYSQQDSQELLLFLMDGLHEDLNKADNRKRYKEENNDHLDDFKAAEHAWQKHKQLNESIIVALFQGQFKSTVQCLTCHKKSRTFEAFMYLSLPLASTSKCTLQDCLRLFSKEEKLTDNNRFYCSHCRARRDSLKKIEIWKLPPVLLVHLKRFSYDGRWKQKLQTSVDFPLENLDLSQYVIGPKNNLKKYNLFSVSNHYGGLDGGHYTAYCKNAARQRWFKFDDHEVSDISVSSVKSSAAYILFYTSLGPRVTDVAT

inhibition, active:
Cn1nc(C2CCCN(Cc3cc(F)cc(F)c3)C2)c2nccnc21 (centres undefined) 32.7%, CCOc1ccc2c(c1)c(=O)c(C(=O)c1ccccc1)cn2CC(=O)Nc1ccc(OC)cc1 93.8%, Cn1cc(-c2nc(C(=O)Nc3ccc(F)cc3)cs2)c2cccnc21 30.4%, O=C(Cn1cccc(-c2nc(-c3ccccc3)no2)c1=O)Nc1ccccc1F 90.4%, COc1ccc(-c2nc3c(c(=O)c4ccccc4n3C)c(=O)n2CCc2ccc(OC)c(OC)c2)cc1 33.9%, COc1cccc(CN2C(=O)c3ccccc3C2C(=O)NCc2ccccc2OC)c1 (centres undefined) 34.7%, COCCn1c(=O)[nH]c2cc(C(=O)NCCNc3ccc([N+](=O)[O-])cc3C#N)ccc2c1=O 55.6%, CC1CCN(c2nc(F)c3c(c2F)S(=O)(=O)CCN3Cc2cccnc2)CC1 85.2%, Cc1ccc(CNC(=O)CCCn2c(=O)c3sccc3n(CC(=O)OCc3ccccc3)c2=O)cc1 63.4%, Cc1cc(=O)n(CC(=O)Nc2ccc3c(c2)OCO3)c2c1c(-c1ccccc1)nn2-c1ccccc1 67.9%, CCC(=O)Nc1nc2cc(NC(=O)c3ccc(OC)cc3)ccc2s1 47.8%, COc1ccc(CC(=O)Nc2ccc3c(c2)CN(C(=O)c2ccco2)CC3)cc1 33.2%, CCOc1ccc(-c2noc(-c3nn(-c4cccc(OC)c4)ccc3=O)n2)cc1 81.8%, COc1ccccc1CNC(=O)c1c(O)c2cccnc2n(-c2ccccc2)c1=O 80.6%, COc1ccc(-c2nc3c(c(=O)c4ccccc4n3C)c(=O)n2Cc2ccco2)cc1 89.7%, Cc1nnc2ccc(-c3ccc(NC(=O)c4ccc(Br)o4)cc3)nn12 65.6%, Cn1cc2nc(SCC(=O)NCc3ccc(Cl)cc3)n(CC3CC3)c(=O)c2n1 38.7%

inhibition, inactive:
O=C(Cn1c(=O)n(Cc2ccc3c(c2)OCO3)c(=O)c2ccccc21)NCc1ccco1 8.11%, O=S(=O)(Nc1cccc(O)c1)c1ccc2oc3ccc(S(=O)(=O)Nc4cccc(O)c4)cc3c2c1 9.24%, CC1CCN(S(=O)(=O)CC(F)(F)F)Cc2nc3ccccc3n21 (centres undefined) -0.0013%, COc1cc2c(cc1OC)CN(C(=O)c1cc(=O)c3ccccc3o1)CC2 3.84%, COc1ccc(-c2cnoc2-c2ccc(O)cc2O)cc1OC 22%, O=C(CSc1n[nH]c(-c2cccnc2)n1)Nc1ccc(Cl)cc1 -5.47%, CNc1cncc(C2CCCN2C(=O)Cc2ccc3c(c2)OCO3)n1 (centres undefined) -1.13%, O=C1CC(C(=O)Nc2ccccc2F)N=C(N2CCN(c3ccccc3F)CC2)N1 (centres undefined) 3.41%, Cc1cc(C(F)(F)F)nn1CC(=O)O -0.231%, Cc1nn2c(S(=O)(=O)Nc3cccc(F)c3C)c(C)nc2s1 19.1%, Cn1nc(C2CCN(Cc3ccc4c(c3)CC(C)(C)O4)CC2)c2nccnc21 -31%, COCCn1c(=O)[nH]c2cc(C(=O)N3CCC(Cc4ccccc4)CC3)ccc2c1=O -0.0121%, COc1cccc(-c2noc(CN3CCCC3c3cc(OC)ccc3OC)n2)c1 (centres undefined) -12.7%, COCCN1C(=O)Cc2c(C)nc(C3(C)CCCN(c4cc(C)ncn4)C3)nc21 (centres undefined) 6.73%, O=c1c(S(=O)(=O)c2cc(F)cc(F)c2)c[nH]c2ccc(F)cc12 4.59%, Cn1nc(C(=O)Nc2ccc(F)cc2)c(=O)c2ccccc21 -3.42%, Cc1ccc(Nc2nc(O)c(CC(=O)Nc3ccc(C(C)C)cc3)s2)cc1C -0.936%, Cc1nc(N)ncc1C(=O)N1CCCC(C)(C(=O)NC2CCCC2)C1 (centres undefined) 4.82%, Cc1noc(C)c1S(=O)(=O)NCc1ccc2c(c1)CCN2C(=O)C(C)C 21.9%, O=[N+]([O-])c1ccc(S(=O)(=O)N2CCN(c3nc4ccccc4s3)CC2)cc1 -0.0867%, c1cc(CNCc2ccc3c(c2)OCO3)ccn1 11%, Cc1cc(NC(C)C)n2ncc(-c3ccc(Cl)cc3)c2n1 -13.7%, CCOc1ccccc1NC(=O)COc1cccc2c1OC(C)(C)C2 8.84%, O=C(C1CC1)N1CC[C@@H]2Oc3ccccc3S(=O)(=O)N(Cc3ccccc3)[C@H]2CC1 -86.6%, CN1C(=O)C(C)(C)COc2ccc(NS(=O)(=O)c3ccccc3Cl)cc21 0.668%, Nc1cc(C2CCN(C(=O)Cc3ccc(F)cc3)CC2)no1 1.13%, CS(=O)(=O)N(Cc1ccccc1F)c1ccc(Oc2ccc(N(Cc3ccccc3F)S(C)(=O)=O)cc2)cc1 0.186%, O=C(C1COc2ccccc2O1)N1CCN(c2nc(C(F)(F)F)nc3ccccc23)CC1 (centres undefined) 11.8%, C=C1CCC2[C@](C)(CCC[C@]2(C)C(=O)OC)[C@H]1CCc1ccoc1CNCC(=O)O (some centres undefined) -5.45%, O=C(c1ccc(N2CCCC2)nn1)N1CCN(c2ccccn2)CC1 -50.6%, NC(=O)c1ccc(CN2CCC3(CC2)CC3c2nc(-c3cccc(Cl)c3)no2)cc1 (centres undefined) -39.4%, Cc1nc2cc(-c3noc(-c4sc(C)nc4C)n3)ccc2o1 7.81%, CCCCc1nc2sc3c(SCC(=O)NCc4ccccc4)ncnc3c2c2c1CCC2 -1.42%, O=C(Nc1ccc2c(c1)OCO2)N1CCCCCC1 5.28%, COc1ccc(-c2noc(C3(c4ccccc4)CCOCC3)n2)cc1 19.2%, CCc1cc(=O)n(CC(=O)NCC2CCCO2)c(N)n1 (centres undefined) 0.518%, CC1CN(C(=O)c2ccc(-n3cccn3)c(C#Cc3ccccn3)c2)CC(C)O1 (centres undefined) -93.1%, Cc1nc(C2CCN(C(=O)Cc3ccc(F)cc3)CC2)ncc1C(N)=O 0.65%, c1cnc(Nc2cnc(C3CCCN(Cc4cnc[nH]4)C3)cn2)cn1 (centres undefined) -10.5%, O=S1(=O)c2ccccc2O[C@H]2CCN(c3ncccn3)CC[C@@H]2N1Cc1cccnc1 -15.4%, COc1cccc(CCNC(=O)Cc2cc(-c3ccc(C)cc3)on2)c1 -12.1%, COc1ccc(C(=O)N2CCC(Cc3nc(-c4cnccn4)no3)CC2)cc1 6%, COc1ccccc1CN1C(=O)c2cc3occc3n2CC1(C)C(=O)NC1CCCCC1 (centres undefined) 13.4%, Cn1cc(-c2nc(CN3CCCC3Cn3cccn3)cs2)cn1 (centres undefined) -48.6%, Cn1c(=O)c(-c2ccc(C(=O)NCc3ccc(F)cc3F)cc2)nc2cccnc21 15.4%, CCc1ccccc1NS(=O)(=O)c1c(C)[nH]c(C)c1C(=O)N1CCCC1 2.16%, COc1cccc(CNS(=O)(=O)c2cc(-c3cc(C)no3)ccc2OC)c1 -16.2%, CNc1nc(C2CCCN(C(C)=O)C2)nc2c1CCN(C(=O)c1oc3ccccc3c1C)C2 (centres undefined) -2.25%, O=S(=O)(c1ccccc1)n1nc(-c2cccnc2)nc1NCc1ccc(Cl)cc1 3.57%, O=C(CC1C(=O)OCCN1Cc1ccccc1)Nc1cccc(F)c1 (centres undefined) -10.4%, Cc1cc(F)ccc1NC(=O)Cc1n[nH]c(Cc2ccccc2)n1 2.95%, COCCN1CC[C@@H]2Oc3ccccc3S(=O)(=O)N(Cc3cccnc3)[C@H]2CC1 -50.1%, Cc1ccc(CCNCc2c(C(=O)O)n(C)c3ccccc23)cc1 -1.77%, Nn1c(SCC(=O)Nc2ccccc2F)nnc1-c1n[nH]c2c1CCC2 7.87%, CCOc1ccc(NC(=O)Cn2cc(C(=O)c3ccc(Cl)cc3)c(=O)c3cc(OC)ccc32)cc1 -4.68%, Cc1cccc(NC(=O)c2csc(-c3cn(C)c4ncccc34)n2)c1 6.69%, COc1cccc(C2C3=C(CC(C)(C)CC3=O)Nc3ccccc3N2C(=O)Cc2ccccc2)c1 (centres undefined) 2.23%, Cc1ccc(N2C(=O)CN(S(C)(=O)=O)CC2(C)C(=O)NC2CCCCC2)c(C)c1 (centres undefined) 15.1%, CNC(=O)C1(C)CN(C(=O)c2ccc3[nH]c(C)c(C)c3c2)CCO1 (centres undefined) -61.8%, N#Cc1cccc(CSc2ncnc(N)n2)c1 18.1%, CC(=O)c1ccc(NC(=O)c2cccc(-c3nc(-c4ccccc4)no3)c2)cc1 8.62%, COC(=O)c1ccc(C2Oc3ccccc3CN2c2ccccc2Cl)cc1 (centres undefined) 22%, COc1ccc(OCC(=O)Nc2noc(-c3ccccc3)n2)cc1 15.1%, CN(C)c1ccc(S(=O)(=O)NCC(=O)NCC2CCCCC2)cc1[N+](=O)[O-] -110%, C[C@H](NC(=O)c1ccc2c(c1)OCO2)c1nc2cc(-c3ccc(F)cc3)ncn2n1 18%, CC(C)Cc1cc(-c2nn3c(-c4ccccc4Cl)nnc3s2)n[nH]1 -0.275%, O=C(NCc1ccc2c(c1)OCO2)C1=CCN(Cc2ccccc2)CC1 -26.8%, CCN1C(=O)c2ccccc2Sc2ccc(C(=O)NCc3ccc(OC)cc3OC)cc21 4.79%, CC(=O)NC(Cc1cccc(C)c1)C(=O)NC1CCN(C(=O)c2cccc(C)c2)CC1 (centres undefined) -1.31%, O=C(Cc1ccc(F)cc1)Nc1ccccc1Cc1ccccc1 19.3%, O=C(COC(=O)CCc1nc2ccccc2c(=O)[nH]1)Nc1ccc(N2CCOCC2)cc1 2.83%, CCOc1ccccc1C(=O)NCC(c1ccco1)N1CCCC1 (centres undefined) 23.5%

From PubChem BioAssay AID1645853 (Buhrlage Lab, Dana-Farber Cancer Institute and Novartis …, 2021)
